# Results as given in PubChem BioAssay (NCI).
# This is part of a sample that, as a whole, favours compounds with a hit. Of some 83,000 tested, about 20% had one in any assay.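 Interpretation: 100, growth as untreated; towards 0, rising growth inhibition; 0, no net growth; 0 to -100, cell death. Compounds scoring below 10 were considered active.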 Unmarked numbers belong to inactive results. Activity calls are given as the source filed them.
# Assays:
# Assay in all cases: NCI-60 one-dose screen, 48 h (100 = growth as untreated, 0 = no growth, -100 = all killed)
# A549/ATCC NSCLC = conditions: 10 µM unless noted
# DU-145 prostate = conditions: 10 µM unless noted
# K-562 leukemia = conditions: 10 µM unless noted
# RXF 393 renal = conditions: 10 µM unless noted
# SF-295 CNS = conditions: 10 µM unless noted
# UACC-257 melanoma = conditions: 10 µM unless noted
# HCT-15 colon = conditions: 10 µM
# HT29 colon = conditions: 10 µM unless noted
# LOX IMVI melanoma = conditions: 10 µM unless noted
# SN12C renal = conditions: 10 µM unless noted
# CAKI-1 renal = conditions: 10 µM unless noted
# A498 renal = conditions: 10 µM unless noted
# HL-60(TB) leukemia = conditions: 10 µM unless noted
# MOLT-4 leukemia = conditions: 10 µM
# OVCAR-8 ovarian = conditions: 10 µM unless noted
# OVCAR-4 ovarian = conditions: 10 µM unless noted
# SK-OV-3 ovarian = conditions: 10 µM unless noted
# HS 578T breast = conditions: 10 µM unless noted
# BT-549 breast = conditions: 10 µM
# HCC-2998 colon = conditions: 10 µM unless noted
SMILES,growth (A549/ATCC NSCLC),growth (DU-145 prostate),growth (K-562 leukemia) [%],growth (RXF 393 renal),growth (SF-295 CNS),growth (UACC-257 melanoma) [%],growth (HCT-15 colon),growth (HT29 colon),growth (LOX IMVI melanoma),growth (SN12C renal),growth (CAKI-1 renal),growth (A498 renal) [%],growth (HL-60(TB) leukemia),growth (MOLT-4 leukemia),growth (OVCAR-8 ovarian),growth (OVCAR-4 ovarian) [%],growth (SK-OV-3 ovarian),growth (HS 578T breast),growth (BT-549 breast),growth (HCC-2998 colon) [%]
O=C1C=CC(=O)C2C1C1(Cl)C(Cl)=C(Cl)C2(Cl)C1(Cl)Cl (configuration not stated),60.6%,70.1%,29.2,23.9%,39.5%,57.5,54.3%,76.7%,50.5%,67.3%,51.8%,36.1,9.38% (active),59.5%,74.3%,58.1,71%,58.2%,36.4%,
CCN(CC)CCOc1c(C(C)C)cccc1C(C)C,89.5%,,111,112%,93.8%,94.8,98.4%,95.4%,99.5%,105%,89.8%,82.1,107%,102%,100%,99.3,112%,110%,123%,102
c1ccc(CCN2CCCCC2Cc2ccccc2)cc1 (configuration not stated),96.2%,,101,117%,91.4%,98.5,104%,72.8%,90.9%,,101%,89.5,80.3%,92.7%,106%,115,106%,116%,111%,83.6
O=[N+]([O-])c1ccc(/C=C/C=C/c2ccc(S(=O)(=O)F)cc2)c(Cl)c1,98.6%,107%,96.1,92.2%,93.1%,96.5,98%,96%,102%,96.7%,98.3%,100,91.9%,84.1%,99%,87.5,98%,111%,100%,106
COc1cc(C2(C#N)CCN(C)CC2)cc(OC)c1OC,88.8%,113%,97.5,114%,98.8%,108,97.2%,101%,93.8%,103%,79.1%,88.4,95%,83.3%,101%,104,105%,100%,101%,
Nc1ccc([N+](=O)[O-])c2c1Oc1ccccc1O2,93.8%,93.1%,113,49.5%,85.1%,101,87.8%,103%,103%,98%,58.3%,72.9,-17.4% (active),79.7%,92.9%,94.5,88.9%,100%,87%,108
N#C[Se]CCN1C(=O)C2C(C1=O)[C@H]1C=C[C@@H]2S1 (some centres not stated),-19.3% (active),-33.3% (active),24.3,-52.2% (active),-34.8% (active),10.9,-4.75% (active),5.94% (active),-46% (active),-18.8% (active),-98.7% (active),,-48.1% (active),4.47% (active),-19.3% (active),25.3,4.59% (active),-10.3% (active),-81% (active),67.4
O=C(c1cccs1)C1NO[N+]([O-])=C1c1cccs1 (configuration not stated),86.9%,120%,37.4,-25.1% (active),107%,46.2,64.9%,,-100% (active),73.4%,-62.9% (active),113,9.45% (active),38.5%,24.5%,,118%,83%,88.7%,96.5
